The values that follow come from PubChem BioAssay (NCATS).

“And” between values parts separate entries of the source, which are not always exact repeats. Identical values can stand only once. Records with an inconclusive call do not appear. The source made the active and inactive calls. Calls follow the shape of the dose curve; as a rule, active = well fitted activation curve with a large enough effect; inconclusive = small, poorly fitted or top-dose-only effect; inactive = no such curve, though single readings can be large or run the other way.
Potency is read from the fitted curve at half-maximal effect.

Cellular tumor antigen p53 (Homo sapiens), sequence (P04637 whole entry, looked up): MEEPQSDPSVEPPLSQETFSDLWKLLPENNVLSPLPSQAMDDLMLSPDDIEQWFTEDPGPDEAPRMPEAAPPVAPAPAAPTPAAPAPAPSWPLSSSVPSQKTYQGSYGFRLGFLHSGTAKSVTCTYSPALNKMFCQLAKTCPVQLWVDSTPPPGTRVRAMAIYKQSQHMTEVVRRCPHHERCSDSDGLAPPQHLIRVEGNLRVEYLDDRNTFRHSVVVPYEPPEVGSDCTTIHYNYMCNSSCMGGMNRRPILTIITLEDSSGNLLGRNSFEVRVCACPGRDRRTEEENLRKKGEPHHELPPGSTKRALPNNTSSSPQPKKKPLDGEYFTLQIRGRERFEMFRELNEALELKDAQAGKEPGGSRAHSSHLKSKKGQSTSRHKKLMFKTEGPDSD

This assay concerns the target Cellular tumor antigen p53 (Homo sapiens) (UniProt P04637). In words: Primary qHTS for small molecule compounds that upregulate eGFP-tagged delta133p53alpha (in N-terminal) cells. (AID 2060322). Also: nearly all actives have a fitted effect of over 75% in size.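 As to activation: cells pre-induced with doxycycline then dosed without doxycycline; series mostly up to about 56 µM; 0% = DMSO vehicle and 100% = reference activator.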 To be noted: NCI-H358 eGFP-delta133p53alpha fluorescence, 24 h; activation: stronger effect = higher value. The method in brief:
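NCI-H358 cells pre-induced 24 h with 10 ng/ml doxycycline for eGFP-delta133p53alpha, plated dox-free and exposed 24 h at 37C to titrated compounds. Fixed, Hoechst-stained; gated GFP peak intensity by laser scanning cytometry, normalized to DMSO (0%) and 57.5 uM 5-azacytidine (100%).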
For the compound `CS(=O)(=O)c1ccc(C(=O)C2C(=O)CCCC2=O)c([N+](=O)[O-])c1`, the activation is -5.86% (inactive).
Same read-out and setting: in the case of `O=C(O)c1ccc2[nH]cc(CCCCN3CC=C(c4ccccc4)CC3)c2c1` it was -5.08% (inactive); in that of `Sc1ccccc1Cl`, -0.837% (inactive); in that of `CCCC(C)(COC(N)=O)COC(=O)NC(C)C` (centres undefined), -6.69% (inactive) and 15.9% (inactive).
On the same count and under the same terms, in the case of `Clc1ccc(CO/N=C(\Cn2ccnc2)c2ccc(Cl)cc2Cl)c(Cl)c1` it was -8.37% (inactive); in that of `CCCOC(=O)c1cncn1C(C)c1ccccc1` (centres undefined), 17.5% (inactive).
Still for that read-out and setting: in the case of `Nc1ccc([N+](=O)[O-])cc1` it was 28.8% (inactive); in that of `CCC1(CC)C(=O)C=CNC1=O`, -17.5% (inactive).
On to `Oc1ccc(Cl)cc1Cc1ccccc1`, for which the Potency was 45.5 µM (active) and 24.6 µM (active).
For the compound `CC(C)=CC1C(C(=O)OCc2cccc(Oc3ccccc3)c2)C1(C)C` (centres undefined), the activation is 25.4% (inactive).
On to `c1cc2c(c(N3CCNCC3)c1)OCCO2`, for which the activation is -12.6% (inactive).
As for `N#C/C(=C/c1ccc(O)c(O)c1)C(N)=S`, the activation was -33.2% (inactive).
As to `CCN[C@@H](C)Cc1ccccc1`, the activation was -10.7% (inactive).
Still for that read-out and setting: in the case of `C=CCN1CC[C@]23CCCC[C@H]2[C@H]1Cc1ccc(O)cc13` it was -6.69% (inactive).
As to `O=c1oc2ccccc2c(O)c1Cc1c(O)c2ccccc2oc1=O`, the Potency was 17.4 µM (active).
Turning to `CCO/N=C(\CC)C1=C(O)CC(c2c(C)cc(C)cc2C)CC1=O` (centres undefined), the activation is 16.7% (inactive).
The same measure, in the same setting: in the case of `CCOC(=O)c1cncn1[C@H](C)c1ccccc1` it was -12.5% (inactive); in that of `CC[C@@H](CO)NC(=O)[C@@H]1C=C2c3cccc4[nH]cc(c34)C[C@H]2N(C)C1`, -0.565% (inactive) and -21.9% (inactive); in that of `COc1cc2cc(c1Cl)N(C)C(=O)C[C@H](OC(=O)C(C)C)[C@]1(C)O[C@H]1[C@H](C)[C@@H]1C[C@@](O)(NC(=O)O1)[C@H](OC)C=CC=C(C)C2`, 0.447% (inactive).
As for `Cc1ccc2c(c1)C1CN(C)CCC1N2` (centres undefined), the activation is 0.837% (inactive).
Take `CO/C=C(/C(=O)OC)c1ccccc1Oc1cc(Oc2ccccc2C#N)ncn1`: the activation was -36.8% (inactive).
In the case of `COc1cc(N)c(Cl)cc1C(=O)NC1CN2CCC1CC2` (centres undefined), the activation is 10.7% (inactive).
Regarding `Clc1cccc(N2CCNCC2)c1`, the activation was 17.5% (inactive).
Regarding `COC(=O)C(Cl)C(=O)OC`, the activation is -13.4% (inactive).
Regarding `CN1C[C@@H](NS(=O)(=O)N(C)C)C[C@@H]2c3cccc4c3c(cn4C)C[C@H]21`, the activation was 14.1% (inactive).
For `C[C@]12CCC(=O)C=C1CC[C@@H]1[C@H]3CC[C@](C)(O)[C@@]3(C)CC[C@@H]12`, the Potency is 50.9 µM (active).
For `O=C1c2ccccc2C(=O)C1C(=O)C(c1ccccc1)c1ccccc1`, the activation was 24.3% (inactive).
Regarding `CN(C)CCc1c[nH]c2ccc(O)cc12`, the activation is 5.08% (inactive).
Same read-out and setting: in the case of `CC(C)(N)Cc1ccccc1Cl` it was 10.7% (inactive); in that of `CN1C(=O)CN=C(c2ccccc2)c2cc([N+](=O)[O-])ccc21`, -19.8% (inactive); in that of `CC(Cc1ccccc1)NCCCCl` (centres undefined), -27.6% (inactive).
Turning to `Oc1ccccc1-c1ccccc1`, the activation was 10% (inactive).
As for `CCN(CC)CCOC(=O)C(C)(c1ccccc1)c1ccccc1`, the activation is -8.47% (inactive).
As for `COc1cc(CC#N)cc(OC)c1OC`, the activation is 2.82% (inactive).
For `c1ccc(CN2CCNCC2)cc1`, the activation was 15.3% (inactive).
`CN1C(=O)CN=C(c2ccccc2)c2cc(Cl)ccc21`: the activation is -7.34% (inactive).
For the compound `CC(C)(O)C=CC(=O)[C@](C)(O)[C@H]1[C@H](O)C[C@]2(C)[C@@H]3CC=C4[C@@H](C=C(O)C(=O)C4(C)C)[C@]3(C)C(=O)C[C@@]12C`, the Potency was 34.3 µM (active).
Regarding `CN1CCC(N(Cc2ccccc2)c2ccccc2)CC1`, the activation was 10.7% (inactive).
In the case of `Nc1ccc([As](=O)(O)O)cc1`, the activation is -5.02% (inactive).
